# CYP2C19 activ – human CYP2C19 activators, primary screen, biochemical, luminescence; 96,000 tested, under 10 active; Cytochrome P450 2C19 (Homo sapiens), P33261; activation factor at 5 µM; recombinant CYP2C19, luciferin-H EGE luminescence; hits give high values; 0 = fully inhibited enzyme, 1 = untreated enzyme;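 active = activation factor of at least 2 at 5 µM in the primary screen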;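 note: 0 = wells with 2.5 mM tranylcypromine and 1 = vehicle-only wells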
# Cav32 inh – Cav3.2 calcium influx blockers – cell-based, Fluo-4 calcium fluorescence, FDSS, MLSMR library, primary screen; Voltage-dependent T-type calcium channel subunit alpha-1H (Homo sapiens), O95180; Cav3.2-expressing cells; hits give low values; B-score at 10 µM; 100,000 tested, 4% active;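 active = single-dose well whose peak fluorescence ratio is a statistical outlier from its plate by either plate-standardised score or position-corrected B-score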
# CYP2C9 inhib – blockers of cytochrome P450 2C9 activity – biochemical, luminescence, ADME assay, primary screen; P11712; CYP2C9 Supersomes, luciferin-H conversion; inhibition, % at 5 µM; 96,000 tested, 20% active; AID 777, 2007;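 active = blocking of liver enzyme CYP2C9 beyond about 50% at 5 µM, limit read from the data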
# Target sequence (P11712 whole entry, looked up): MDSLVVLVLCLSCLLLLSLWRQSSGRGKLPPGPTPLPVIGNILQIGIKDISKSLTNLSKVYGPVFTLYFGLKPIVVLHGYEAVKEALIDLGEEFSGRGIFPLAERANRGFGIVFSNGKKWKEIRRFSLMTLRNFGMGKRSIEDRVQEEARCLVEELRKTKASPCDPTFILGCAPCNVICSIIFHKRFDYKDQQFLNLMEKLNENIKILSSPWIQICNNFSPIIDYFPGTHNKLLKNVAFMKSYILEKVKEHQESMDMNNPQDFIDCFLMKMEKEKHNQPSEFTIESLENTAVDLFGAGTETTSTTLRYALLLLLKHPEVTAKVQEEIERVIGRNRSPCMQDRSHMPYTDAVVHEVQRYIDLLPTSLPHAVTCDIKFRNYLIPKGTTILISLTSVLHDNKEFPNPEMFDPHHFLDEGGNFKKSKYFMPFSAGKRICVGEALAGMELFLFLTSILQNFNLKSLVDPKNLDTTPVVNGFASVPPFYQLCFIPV
# CYP2C9 activ – human CYP2C9 activators, primary screen, biochemical, luminescence. Cytochrome P450 2C9 (Homo sapiens), P11712. 96,000 tested, 1.4% active. AID 1024, 2008. activation factor at 5 µM. recombinant CYP2C9, luciferin-H conversion; hits give high values; factor 1 = untreated enzyme, 0 = blocked;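 active = activation factor of 2 or more for CYP2C9 at a 5 µM dose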;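 note: 0 = sulfaphenazole-blocked wells and 1 = vehicle-only wells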
# CYP2C19 inh – blockers of cytochrome P450 2C19 activity – biochemical, luminescence, ADME assay, primary screen | 96,000 tested, 21% active | P33261 | CYP2C19 Supersomes, luciferin-H EGE luminescence, 30 min | inhibition, % at 5 µM;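 active = CYP2C19 inhibition above a set limit at 5 µM in the primary screen, cut at about 50% in these data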;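 note: plate controls were negative control wells for no effect and 2.5 mM tranylcypromine positive control for full effect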
# Starred values were filed as active, the others as inactive; / = no result given. This is a sample that favours compounds with a hit; in the whole collection about 27% have one here.
SMILES,CYP2C19 activ,Cav32 inh,CYP2C9 inhib,CYP2C9 activ,CYP2C19 inh
COc1ccc(N2C(=O)CC(N3CCN(S(=O)(=O)c4c(F)cccc4F)CC3)C2=O)cc1OC (stereo not given),1.1,0.013,-23,1.2,-14
CC1(c2ccc(Cl)cc2Cl)OCC(Cn2ccnc2)O1 (stereo not given),0,0.0025,83*,0.2,99*
c1ccc(N2CCN(c3ccccc3)C2c2cccnc2)cc1,/,-2.1,/,/,/
O=C(c1ccc(Br)o1)N1CCN(Cc2ccc3c(c2)OCO3)CC1,0.1,0.17,62*,0.4,90*
COc1cccc(C(=O)CSc2nnc(CNS(C)(=O)=O)n2-c2ccc(C)cc2)c1,0.7,0.23,39,0.6,33
CCN(CC)CCn1c2ccccc2c2cnc(N)c(C#N)c21,1,1.4,-3,1,-5
Nc1nonc1-c1nc2ccccc2n1CC(=O)N1CCN(c2ccc(F)cc2)CC1,0.8,-0.16,12,0.9,21
Cc1ccc(-c2nnn(CC(=O)O)n2)cc1,1.1,-0.37,3,1,-9
Cn1cnnc1SCCNS(=O)(=O)c1ccccc1,1,-0.72,-3,1,3
Cc1nn(C/C(C#N)=N\O)c(C)[n+]1N,1.1,-0.21,-17,1.2,-12
Cc1cccc(NC(=O)c2cccc(NS(=O)(=O)c3ccc(Cl)cc3)c2)c1,0,-9.6*,97*,0,99*
CCOC(=O)c1c(C)[nH]c(C)c1C(=O)CSc1nnc(-c2ccc(OC(F)F)cc2)o1,0.8,0.076,33,0.7,19
CC(c1cccnc1)N(C(=O)Nc1ccccc1)C1CCCCC1 (stereo not given),0.9,0.15,11,0.9,11
Cc1ccc2nc(Cc3ccc(N)cc3)oc2c1,0.3,-0.78,32,0.7,69*
COc1ccccc1NC(=O)N1CCCC(c2nc3c(nnn3Cc3ccc(C)cc3)c(=O)[nH]2)C1 (stereo not given),0.3,-0.027,27,0.7,67*
CC(=O)Nc1ccc(S(=O)(=O)N2C3CCCC2CC(NC(=O)C2CCCCC2)C3)cc1 (stereo not given),0.9,0.49,27,0.7,14
S=c1nc(-c2ccco2)[nH][nH]1,1,-0.011,4,1,2
CCn1c(=O)n(CC)c2cc(S(N)(=O)=O)ccc21,1,-0.012,9,0.9,2
CCOC(=O)N1CCC(N2Cc3cccc(C(=O)NCc4ccc(C)cc4)c3C2=O)CC1,0.8,1.4,70*,0.3,25
CCOc1ccc(-c2nc(N)ncc2Oc2ccccc2Br)c(O)c1,0.8,0.04,6,0.9,17
Cc1cccc(-n2c(CCn3nc(C)c([N+](=O)[O-])c3C)n[nH]c2=S)c1,0.9,0.83,26,0.7,8
O=C(c1c(F)c(F)c(F)c(F)c1F)N1CCN(c2cccc(C(F)(F)F)c2)CC1,0.7,/,35,0.7,29
CCO/C=N/c1c(C#N)c2c(c(=S)n1C)COC(C)(C)C2,0.3,-0.5,49,0.5,66*
O=C(Nc1ncc2c(n1)-c1ccccc1OC2)c1ccc(Cl)cc1Cl,0.8,-0.22,0,1,22
N#CC(C(=O)NCCc1ccccc1)c1nc2ccccc2nc1N1CCOCC1 (stereo not given),1.1,0.67,-17,1.2,-11
SMILES,CYP2C19 activ,Cav32 inh,CYP2C9 inhib,CYP2C9 activ,CYP2C19 inh
COc1ccc(NC(=O)CN2CCC(C)CC2)cc1,0.1,-0.42,3,1,89*
O=C(CN1CCN(c2cccc(C(F)(F)F)c2)CC1)Nc1cccc(C(F)(F)F)c1,0.6,-5.5*,58*,0.4,42
COc1ccc(CCN2C(=O)C(O)=C(C(=O)c3ccco3)C2c2cccs2)cc1OC (stereo not given),1,-0.69,53*,0.5,1
COC(=O)C1=C(C)N(C)C(C)=C(C(=O)OC)C1c1ccccn1,0.7,0.48,82*,0.2,27
Cn1c(C(=O)NC2CCCC2)cc2c(=O)n(C)c3ccccc3c21,0.4,1.5,5,1,56*
c1ccc2c(CCNc3ncnc4nc[nH]c34)c[nH]c2c1,0.2,/,-41,1.4,83*
O=C1/C(=C/c2ccc(F)c(F)c2)CSc2sccc21,0.6,-0.16,78*,0.2,40
CCc1ccc(-c2csc3ncn(CC(=O)N4CCOCC4)c(=O)c23)cc1,1.1,-0.092,3,1,-6
Cc1nc2ccccc2n1C1CC(=O)N(N(C)C)C1=O (stereo not given),1,-1.8,9,0.9,-2
Cc1cccc(-c2nc(CN3CCCC(C(=O)NC4CCCCC4)C3)c(C)o2)c1 (stereo not given),0.8,-5.1*,19,0.8,16
CCO/N=C(\C)c1c(O)c(CC)c(-c2ccccc2)n(-c2ccccc2)c1=O,/,-3.9*,/,/,/
CCOC(=O)Cc1c(C)nc2c(-c3ccc(Cl)cc3)c[nH]n2c1=O,0.9,/,67*,0.3,7
CCOc1ccc(NC(=O)CSc2nnc(-c3ccncc3)n2CC2CCCO2)cc1 (stereo not given),0.7,0.6,49,0.5,29
Cc1c(C)c2ccc(OCC(=O)N(C)C)c(C)c2oc1=O,0.7,0.71,-9,1.1,25
O=C(CSc1nnc(-c2ccccc2)o1)NC1CCCCC1,0.2,0.48,48,0.5,83*
CCOC(=O)c1c(N)nn(C(=O)C(C)C)c1-c1ccccc1,0.3,-1.8,41,0.6,69*
CCn1c(SCc2nc3ccccc3[nH]2)nnc1-c1ccncc1,0.1,0.49,20,0.8,93*
O=C1COc2ccc(C(=O)NCc3ccco3)cc2N1,1.1,0.97,-15,1.2,-6
O=c1cc(-c2ccccc2)[nH]c2[nH]n(-c3ccccc3)c(=O)c12,1,-0.3,56*,0.4,0
CCOC(=O)c1ccc2c(c1)nc(SCC(=O)c1ccco1)n2CC,0.8,0.04,69*,0.3,21
CC(C)N(Cc1nnc(-c2ccccc2Cl)o1)C(=O)c1cccc(C#N)c1,0.6,/,22,0.8,38
CCOC(=O)CCS(=O)(=O)c1ccc(-c2ccc(S(=O)(=O)CCC(=O)OCC)cc2)cc1,1.2,-0.013,-4,1,-20
Cc1ccc(S(=O)(=O)c2nc(Nc3nccs3)sc2Cl)cc1,0.3,-0.3,60*,0.4,68*
CCC(=O)Nc1ccc(NC(=O)CSc2nnnn2C(C)C)cc1,1,0.42,68*,0.3,-2
CC(Oc1ccccc1)c1ccnn1S(=O)(=O)c1ccccc1 (stereo not given),0.6,-6.4*,64*,0.4,43

# Source: PubChem
